Common to all, as to assay: NCI-60 one-dose screen, 48 h (100 = growth as untreated, 0 = no growth, -100 = all killed)
Holding throughout (settings): 10 µM unless noted

The test system of experiment [1] is HCT-15 colon.
The test system of experiment [2] is HT29 colon.
The test system of experiment [3] is SNB-75 CNS.
The test system of experiment [4] is SNB-19 CNS.
Experiment [5] relates to U251 CNS.
In experiment [6] the test system is PC-3 prostate.
For experiment [7], the system named is SK-MEL-5 melanoma.
The subject of experiment [8] is UACC-62 melanoma.
For experiment [9], the system named is SK-MEL-28 melanoma.
In experiment [10] the test system is LOX IMVI melanoma.

The text below walks through data of PubChem BioAssay (NCI).

The panel holds about 83,000 compounds, 20% with a hit somewhere; the sample as a whole holds those more often.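 Step 1: grow cells in 96-well plates. Step 2: add test compound at a single concentration. Step 3: incubate 48 h. Step 4: record percent growth.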 Values without a mark were called inactive. Activity calls are given as the source filed them. Rule for the calls: active = growth percent below 10; inactive = the rest.

On to `CCN(CC)CCCCCCNc1cc(OC)c(Cl)c2cccnc12`, for which the growth in experiment [1] is 78.4%; in experiment [2] it was 16.2%; in [3], 63.5%; in experiment [4], 96.4%; in experiment [5], 74.4%; in experiment [6], 64.9%. For the same compound, the growth was 68.7% in [7], -30.6% (active) in experiment [8] and 64.6% in [9].

Regarding `Cn1cc(-c2csc(-c3cccc(F)c3)n2)c2cccnc21`, the growth was -43.3% [100 µM] (active) in [1]; -71.7% [100 µM] (active) in [2]; -29.4% [100 µM] (active) in experiment [3]; -62.8% [100 µM] (active) in experiment [4]; -36.4% [100 µM] (active) in experiment [5]; -42% [100 µM] (active) in [6]. Further, the growth was -86.1% [100 µM] (active) in experiment [7], -54.3% [100 µM] (active) in [10] and -57.8% [100 µM] (active) in experiment [9].

For `CC1(C)CC(=O)CC2(C1)N=C(N)Nc1nc3ccccc3n12` (centres undefined), the growth in experiment [1] was 98.2%; in experiment [2], 91.6%; in [3] it was 82.3%; in experiment [4], 99.2%; in experiment [5], 104%; in experiment [6] it was 95.7%. The growth was 97.4% in experiment [7], 94.9% in [10] and 101% in experiment [9].

For `CC(C)(C)CC(C)(C)Nc1c(-c2ccncc2)nc2cnccn12`, the growth in experiment [1] was 97.9%; in [2], 93%; in experiment [3], 80.4%; in [4] it was 97.3%; in experiment [5] it was 99.2%; in experiment [6] it was 97.7%. Moreover, the growth in experiment [7] was 99.4%; in experiment [10] it was 98.8%; in experiment [9] it was 112%.

For the compound `COc1cc(Cn2ncc3ccc(NC(=O)c4cc5ccccc5oc4=N)cc32)cc(OC)c1OC`, the growth in experiment [1] was 27.2%; in experiment [2], 15.8%; in experiment [3], 90.9%; in experiment [4], 70.9%; in experiment [5], 62.9%; in experiment [6] it was 47.1%. The growth is 61.6% in experiment [7], 63.6% in experiment [10] and 51.3% in [9].

For `CN1CCN(CC(=O)Nc2nc(-c3cccc(NS(=O)(=O)c4cccc5c(N(C)C)cccc45)c3)cs2)CC1`, the growth in experiment [1] was 42.6%; in experiment [2] it was 35.2%; in experiment [3] it was 74.3%; in [4], 73.3%; in [5], 65.9%; in experiment [6], 42.2%. Moreover, the growth in experiment [7] is 48.9%; in [10], 29.7%; in experiment [9], 78.2%.

With `CCCCCCCCCCCC(c1ccccc1)[N+](C)(C)C` (centres undefined), the growth in experiment [1] was 93.4%; in experiment [2] it was 3.96% (active); in experiment [3] it was -15.3% (active); in experiment [4], 25.2%; in [5], 18.3%; in experiment [6] it was -18.8% (active). Moreover, the growth in [7] is -80.1% (active); in experiment [10] it was -36.8% (active); in experiment [9], 31.6%.

For the compound `CN(C)CC1C(=O)O[C@H]2[C@H]1CC/C(COC(=O)c1cc3ccccc3[nH]1)=C\CC[C@@]1(C)O[C@@H]21` (some centres undefined), the growth in experiment [1] was -57.9% (active); in [2], -75.7% (active); in experiment [3] it was -59.6% (active); in experiment [4] it was 49.5%; in [5], -60.9% (active); in [6], -23.7% (active). The values for the growth in experiment [7] and in experiment [9] were -98.6% (active) and -59.1% (active), respectively.

Regarding `CCCCCCCOc1c(OC)cc(C2CC(=O)Nc3c2c(C)nn3-c2nc3ccccc3[nH]2)cc1OC` (centres undefined), the growth in experiment [1] was 0.5% (active); in experiment [2], -2.41% (active); in experiment [3], -31.5% (active); in experiment [4], 16.1%; in experiment [5], -58.2% (active); in experiment [6] it was 12%. For the same compound, the growth in experiment [7] is -83.7% (active); in experiment [10], -89.2% (active); in experiment [9], -9.72% (active).

Take `Cc1ccc(C2SCC(=O)N2Cc2ccccc2)cc1` (centres undefined): the growth was 100% in experiment [1]; 96.9% in experiment [2]; 95.1% in [3]; 98.9% in [4]; 97.6% in experiment [5]; 92.1% in experiment [6]. Also, the growth in experiment [7] is 105%; in experiment [10], 97.9%.

`COc1cc(N2C(=O)c3nccnc3C2=O)cc(OC)c1OC`: the growth in experiment [1] is 104%; in [2], 99.8%; in experiment [3] it was 103%; in experiment [4] it was 106%; in experiment [5], 97.5%; in [6] it was 98.7%. The growth in [7] is 111%; in [10], 106%; in experiment [9] it was 108%.

For the compound `CC(=O)c1ccc(NCC(=O)Nc2ccccn2)cc1`, the growth is 109% in experiment [1]; 109% in experiment [2]; 92.7% in [3]; 100% in [4]; 102% in experiment [5]; 96.4% in experiment [6]. The growth in experiment [7] is 99.9%; in [10], 101%; in experiment [9], 115%.

As for `Cc1nc2ccccc2n1CC1NC(=O)NC1=O` (centres undefined), the growth in experiment [1] is 104%; in experiment [2] it was 105%; in experiment [3], 78.7%; in experiment [4] it was 98.4%; in [5] it was 103%; in [6] it was 96.2%. Also, the growth in experiment [7] was 100%; in [10], 95.6%; in experiment [9], 99.4%.

For the compound `COc1cccc(-c2nc3sccn3c2-c2ccnc(NCCNS(=O)(=O)c3cccc(F)c3)c2)c1`, the growth was 25.1% in experiment [1]; 27.9% in [2]; 27.4% in [3]; 59.2% in experiment [4]; 45.4% in experiment [5]; 14.1% in experiment [6]. The values for the growth in experiment [7], in experiment [10] and in experiment [9] were 2.05% (active), 32.7% and 56.1%, respectively.
